Cycloheximide cs: affects cycloheximide protein synthesis inhibition readout, counter-screen. cell reporter, cycloheximide protein synthesis inhibition counterscreen. max response, %. hit rate 12% among 300,000. AID 2314; in the data active = max response mostly above about 13%, no sharp cut-off; inactive = mostly below about 14%; note: read at 38.3 µM for the half of the compounds with a filed dose; 0% is about no effect
HCV inhibitor: HCV inhibition | hit rate 3.4% among 340,000 | AID 651820 | Huh7.5.1 HCVcc-Cre infection, luciferase reporter, 44 h | Potency, µM (titrated, usually from 41.8 µM), for the others: at the highest dose activity change, negative = inhibition, actives largely listed as inhibitors; note: potency is the fitted concentration of half-maximal effect; % is set by controls: 0 for no effect and ±100 for the full control effect
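Seed cells (1,000/well) for 4 h; treat with compound and infect with HCVcc-Cre, moi about 0.5. Incubate 44 h, then detect luciferase activity.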
Shiga toxin inh: blocks Shiga toxin action in Vero cells. Vero cells, Shiga toxin protein synthesis inhibition reporter. AID 2315. inhibition, % at 38.7 µM. hit rate 9.2% among 290,000; in the data active = inhibition mostly above about 28%, no sharp cut-off; inactive = mostly below about 43%; note: 0% is about no effect
HCMV inh: inhibitors of human cytomegalovirus | HFF cells, HCMV-luciferase reporter, 72 h; active compounds read low | activity change, negative = inhibition, % at 57.5 µM | hit rate 4.5% among 410,000 | AID 1259415; in the data active = activity change below about -60%; inconclusive = no clear call, values can overlap the other calls; inactive = above about -39%; note: % is set by controls: 0 for no effect and ±100 for the full control effect
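Compounds were evaluated in HFFs infected with an HCMV luciferase reporter virus (MOI 1 PFU/cell). Luciferase in lysates collected 72 h post infection served as the replication measure.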
Pf growth 96h: P. falciparum growth inhibition at 96 hours; P. falciparum luciferase reporter growth, 96 h; Potency, µM (series often up to 28.7 µM), without a hit: at the highest dose activity change, negative = inhibition, most hits filed as inhibitors; hit rate 6.9% among 320,000; AID 504834; note: potency is the fitted concentration of half-maximal effect; % is set by controls: 0 for no effect and ±100 for the full control effect
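Two-generation exposure (96 h) targets delayed-death phenotype. Reporter parasites carrying integrated firefly luciferase, in red cells at 2% hematocrit and 0.05% parasitemia final, kept at 37 C, 5% CO2; luminescence loss indicates inhibition.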
Pf growth 48h: inhibits P. falciparum growth in the first generation, 48 h. P. falciparum luciferase growth in erythrocytes, 48 h. Potency, µM (top dose mostly 28.7 µM), without a hit: at the highest dose activity change, negative = inhibition, usual class: inhibitors. hit rate 5.9% among 310,000; note: potency is the fitted concentration of half-maximal effect; % is set by controls: 0 for no effect and ±100 for the full control effect
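A one-generation exposure of luciferase-tagged malaria parasites in RPMI 1640/Albumax erythrocyte culture, 37 C and 5% CO2. Inhibition is inferred from decreased luminescence after adding detection reagent.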
* hit, by the source's call; i = inactive; ? = inconclusive; / = no result shown; [ ] = another dose, or the depositor's remark. The list is not random: actives were taken first. Their share in the collection is about 21%. Unless noted, calls come from the whole dose curve; as a rule, active = well fitted inhibition curve with a large enough effect; inconclusive = small, poorly fitted or top-dose-only effect, or another doubt; inactive = no such curve, though single readings can be large or run the other way.

SMILES	Cycloheximide cs	HCV inhibitor	Shiga toxin inh	HCMV inh	Pf growth 96h	Pf growth 48h
CN(c1ccc(F)cc1)S(=O)(=O)c1ccc(Cl)c(C(=O)Nc2ccncc2)c1	/	?	/	-65*	?	?
Oc1sc(C=Nc2ccc(F)cc2)c2ccccc12	57*	?	13*	75	3.3µM*	4.7µM*
O=C(Nc1cccc(F)c1)NC1(C(=O)N2CCC(O)CC2)CCCCC1	-7	6%	5	-99*	0%	6%
O=C1CCCC2=C1C(c1ccc(OS(=O)(=O)c3ccc(Cl)cc3)cc1)C1=C(CCCC1=O)O2	-3	13µM*	-6	-38	96%	?
CC(NCc1ccc(OCc2ccc(Cl)cc2)cc1)C(O)c1ccccc1 (stereo not given)	-2	10µM*	-4	-28	?	?
CCOC(=O)c1sc(=NC(=O)c2c(F)cccc2F)n(C)c1C	39*	-6%	81*	62	56%	74%
Cc1ccc(C(=O)N2CC=C(c3ccccc3)CC2)o1	/	11µM*	/	-37	-5%	13µM*
CCOc1ncccc1C(=O)Nc1cccc(S(=O)(=O)N2CCCCC2)c1	/	?	/	-19	7.4µM*	?
CC(C)C(=O)OC/C(O)=C(\C#N)c1nc2ccccc2[nH]1	15	2%	11	-65*	35%	-27%
O=C(NNC1=Nc2ccccc2SC1)c1cccc([N+](=O)[O-])c1	0	-20%	14	-84*	10µM*	?
Cc1cc(C(=O)N/N=C/C=C/c2ccccc2)c(C)o1	13	-10%	-9	-18	20%	-2%
CC(C)c1ccc(NC(=O)N2CCN(S(=O)(=O)c3ccccc3)CC2)cc1	-1	?	-9	?	-6%[5.75 µM]	?
O=C(C[n+]1ccccc1)N/N=C/c1c(F)cccc1Cl	5	0%	16	-30	41%	18%
COc1cccc(Cn2c(=O)n(-c3ccccc3C)c(=O)c3c2c2cc(C)ccc2n3C)c1	/	/	/	-68*	/	/
Cc1cc(-c2c(C)[nH]n(-c3ccc(Cl)cc3)c2=O)n(-c2ccc(Cl)cc2)n1	8	11%	14	-10	1µM*	?
O=C(Nc1ccon1)c1ccc(Br)o1	0	1%	-7	-6	?	13%
CCC(Cn1nnc2ccccc2c1=O)NC(=O)Nc1ccccc1OC (stereo not given)	/	/	/	15	/	/
Cc1cc(C)cc(NC(=S)N2CCC(C(=O)c3ccc(F)cc3)CC2)c1	/	-1%	/	45	/	/
Cc1cccc(-n2c(CNC(=O)c3ccc(S(=O)(=O)N4CCCCC4)cc3)n[nH]c2=S)c1	-2	9%	-2	1	-3%	-5%
Cc1ccc(NC(=O)c2ccc3oc(=O)c(S(=O)(=O)c4ccccc4)cc3c2)cc1C	/	/	/	22	/	/
Cc1ccc(C(=O)n2c(=S)nc3ccccn32)cc1	49*	/	54*	/	251%	/
Cc1ccc(NC(=O)[C@@H]2CCCN2S(=O)(=O)c2ccccc2F)cc1	-3	-1%	-3	-8	2%	-12%
CCN(CC)C(=O)c1ccc(/C=C/c2c[nH]c3ccccc23)[n+](C)c1	7	29%	-16	89	0.37µM*	0.74µM*
O=C(O)c1ccccc1-c1ccccc1C(=O)Nc1ccc(F)cc1	-1	30%	-7	-8	20%	/
CSc1ccccc1C(=O)NCCS(=O)(=O)N1CCN(c2ccc(F)cc2)CC1	/	-8%	/	1	-4%	-4%
CC(C)C(NS(=O)(=O)c1ccc2c(c1)oc(=O)n2C)C(=O)N1CCN(c2cccc(Cl)c2)CC1 (stereo not given)	/	/	/	-12	/	/
CC(C)N(C)c1ncnc2c1ncn2[C@H]1CN(Cc2ccc(-c3ccccc3)cc2)C[C@@H](CO)O1	/	/	/	-8	/	/
Cc1[nH]c2ccccc2c1C(=O)CCl	-1	?	-1	?	10µM*	?
O=C(c1ccco1)N1CCN(c2nc3c(F)cc(F)cc3s2)CC1	/	/	/	17	/	/
Cn1c(=O)oc2cc(S(=O)(=O)Nc3ccccc3O)ccc21	4	10%	6	5	10%	-20%
